Test results: PubChem BioAssay (Tox21)
A number with no mark means an inactive call. Results filed as inconclusive are left out. A call without a number means that no potency is given here. Activity calls are given as the source filed them. Unless noted, the call rests on the fitted dose curve; in most records, active means well fitted curve in the direction sought with a large enough effect in the repeat runs; inconclusive means weak or mixed curves; inactive means no such curve, though single readings can be large; an effect the other way counts as inactive or inconclusive.

Tests used:
[1] = qHTS assay to identify small molecule antagonists of the estrogen receptor alpha (ER-alpha) signaling pathway using the BG1 cell line in the presence of 0.1 nM 17-beta-estradiol - cell viability counter screen (AID 1259241); further: nearly all actives have a fitted effect of over 40% in size
In short: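 In this screen, hormone-deprived VM7Luc4E2 cells were seeded at 4,000 per well, dosed with compound and 0.1 nM estradiol final, and incubated 22 hr at 37C and 5% CO2; fluorogenic live-cell protease signal reported viability.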

[2] = qHTS assay to identify small molecule antagonists of the androgen receptor (AR) signaling pathway using the MDA cell line in the presence of 0.5 nM R1881 - cell viability counter screen (AID 1259242); further: nearly all actives have a fitted effect of over 45% in size
In short: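 Steps: plate MDA-kb2 cells, rest 5 hr at 37C without CO2; pin in compounds in DMSO; add R1881 to 0.5 nM final; incubate 16 hr; add CellTiter-Fluor, 30 min; read fluorescence.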

[3] = target: Estrogen receptor (Homo sapiens) (UniProt P03372); assay: qHTS assay to identify small molecule antagonists of the estrogen receptor alpha (ER-alpha) signaling pathway using the BG1 cell line in the presence of 0.1 nM 17-beta-estradiol (AID 1259244); further: nearly all actives have a fitted effect of over 50% in size; further: potency means the concentration at half of the fitted maximal effect
Chain of Estrogen receptor (Homo sapiens) (P03372 whole entry, looked up): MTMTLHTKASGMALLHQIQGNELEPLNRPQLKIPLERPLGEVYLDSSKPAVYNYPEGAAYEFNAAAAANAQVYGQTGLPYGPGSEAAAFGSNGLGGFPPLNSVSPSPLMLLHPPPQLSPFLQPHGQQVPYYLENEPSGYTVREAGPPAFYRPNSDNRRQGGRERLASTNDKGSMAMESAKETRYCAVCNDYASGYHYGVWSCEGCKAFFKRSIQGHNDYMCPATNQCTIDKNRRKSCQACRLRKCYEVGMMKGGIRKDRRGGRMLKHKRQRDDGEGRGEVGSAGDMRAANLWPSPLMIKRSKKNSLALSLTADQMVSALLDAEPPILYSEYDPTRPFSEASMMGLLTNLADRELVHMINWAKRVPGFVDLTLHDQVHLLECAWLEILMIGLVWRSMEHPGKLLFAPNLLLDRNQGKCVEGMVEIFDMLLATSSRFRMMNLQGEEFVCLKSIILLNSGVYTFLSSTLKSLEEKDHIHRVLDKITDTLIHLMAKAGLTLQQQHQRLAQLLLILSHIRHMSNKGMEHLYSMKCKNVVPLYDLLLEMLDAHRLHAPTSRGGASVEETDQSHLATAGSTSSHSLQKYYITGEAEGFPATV
In short: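 Antagonist mode: compounds in DMSO are pinned onto VM7Luc4E2 reporter cells, 0.1 nM final 17beta-estradiol is added, and after 22 h at 37C luciferase luminescence is measured with ONE-Glo.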

[4] = qHTS assay to identify small molecule HDAC inhibitors - cell viability counter screen (AID 1259365); further: series mostly up to about 92 µM; nearly all actives have a fitted effect of over 50% in size
In short: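 Measured quantity is CellTiter-Glo luminescence from wild-type HCT-116 cells after compound incubation of 2hr at 37C, 5% CO2; reagent developed 30min at room temperature.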

[5] = qHTS assay to identify small molecule agonists of the sonic hedgehog signaling (Shh) pathway - cell viability counter screen (AID 1259366); further: nearly all actives have a fitted effect of over 50% in size; further: potency means the concentration at half of the fitted maximal effect
In short: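 In quantitative high-throughput format, 3T3 Gli1-Luc cells were exposed to compounds for 24hr and multiplexed for viability using CellTiter-Fluor, incubated 1hr at 37C before the fluorescence read.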

[6] = qHTS assay to identify small molecule antagonists of the sonic hedgehog signaling (Shh) pathway - cell viability counter screen (AID 1259367); further: nearly all actives have a fitted effect of over 55% in size
In short: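 Viability was read by CellTiter-Fluor fluorescence in the same wells, reagent added 23 hr into compound treatment and incubated 1 hr at 37C. The 3T3 Gli1-Luc reporter cells (2,000/well) received conditioned medium after compound and ran 24 hr.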

[7] = qHTS assay to identify small molecule HDAC inhibitors (AID 1259364); further: potency means the concentration at half of the fitted maximal effect;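 further: wild-type HCT-116 cells with endogenous class I/II HDAC activity; nearly all actives have a fitted effect of over 45% in size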
In short: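 Cells (HCT-116, wild type) are seeded at 1,500 per well, incubated overnight, treated with compound in DMSO for 2 hr, then developed with HDAC-Glo I/II reagent for 30 min at room temperature.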

[8] = qHTS assay to identify small molecule agonists of the sonic hedgehog signaling (Shh) pathway (AID 1259368; calls by dose curve;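 further: NIH/3T3-derived 3T3Gli1-Luc cells carrying a stable Gli1-driven firefly luciferase reporter; series mostly up to about 92 µM; nearly all actives have a fitted effect of over 15% in size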)
In short: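 Cells of a mouse NIH/3T3 clone stably expressing luciferase under the Gli1 transcriptional response element are exposed to test chemicals for 24 hr at 37 C. Pathway activation is detected as a rise in luminescence.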

[9] = qHTS assay to identify small molecule phospholipidosis (PLD) inducers (AID 1259344; active means well fitted curve in the direction sought with a large enough effect; an effect the other way counts as inactive or inconclusive)
In short: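 Phospholipid accumulation was scored by imaging: fixed, Hoechst-counterstained HepG2 cells stained with LipidTOX Red after 24 h compound exposure at 37 C. Read-outs were pit count and pit intensity per well or per cell, with amiodarone and DMSO controls.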

| SMILES | Potency [1] | Potency [2] | Potency [3] | Potency [4] | Potency [5] | Potency [6] | Potency [7] | Potency [8] | outcome [9] |
| --- | --- | --- | --- | --- | --- | --- | --- | --- | --- |
| CCOC(=O)C(Cl)C(C)=O (stereo not given) | inactive | inactive | inactive | inactive | inactive | inactive |  |  |  |
| CC(=O)CCC(C)=O | inactive | inactive | inactive | inactive | inactive | inactive | inactive | inactive |  |
| CC1(C)CCC(Cc2ccc(Cl)cc2)C1(O)Cn1cncn1 (stereo not given) | inactive | inactive | 61.1 µM (active) | inactive | inactive | inactive | inactive |  |  |
| CCOP(=S)(Oc1ccc([N+](=O)[O-])cc1)c1ccccc1 (stereo not given) | inactive | inactive | inactive | inactive | inactive | inactive | inactive | inactive |  |
| CCCN(CCCl)c1c([N+](=O)[O-])cc(C(F)(F)F)cc1[N+](=O)[O-] | inactive | inactive | inactive | inactive | inactive | inactive | inactive |  |  |
| CCOP(=O)(OCC)SCCSCC | inactive | inactive | inactive |  | inactive | inactive | inactive |  |  |
| NC(=O)CI | inactive | inactive | inactive |  | inactive | inactive | 54.9 µM (active) | inactive |  |
| C=CC(C)=O | inactive | inactive | inactive | inactive | inactive | inactive |  |  |  |
| O=C(O)C(F)(F)C(F)(F)C(F)(F)C(F)(F)C(F)(F)C(F)(F)C(F)(F)C(F)(F)C(F)(F)F | inactive | inactive | inactive | inactive | inactive | inactive | inactive | inactive |  |
| CC(Cl)C(C)Cl (stereo not given) | inactive | inactive | inactive | inactive | inactive | inactive | inactive | inactive |  |
| Cl/C=C\Cl | inactive | inactive | inactive | inactive | inactive | inactive | inactive | inactive |  |
| Cn1cc[n+](C)c1 (tested in a mixture with another compound) | inactive | inactive | inactive | inactive | inactive | inactive | inactive | inactive |  |
| CCCCC(CC)COP(=O)(Oc1ccccc1)Oc1ccccc1 (stereo not given) | inactive | inactive | inactive | inactive | inactive | inactive | inactive | inactive |  |
| Nc1nc(=S)[nH][nH]1 | inactive | inactive | inactive |  | inactive | inactive | inactive | inactive |  |
| O=C(NCc1cccnc1)Nc1ccc([N+](=O)[O-])cc1 | inactive | inactive | inactive | inactive | inactive | inactive | inactive | inactive |  |
| Cl/C=C\C[N+]12CN3CN(CN(C3)C1)C2 | inactive | inactive | inactive | inactive | inactive | inactive | inactive | inactive |  |
| c1ccc(CN2CCNCC2)cc1 | inactive | inactive |  | inactive | inactive | inactive | inactive |  | inactive |
| CCOc1ccc(C(C)(C)COCc2cccc(Oc3ccccc3)c2)cc1 | inactive | inactive | inactive | inactive |  | inactive |  | inactive |  |
| C=CCC1([C@H](C)CCC)C(=O)NC(=O)NC1=O | inactive | inactive |  | inactive | inactive | inactive | inactive | inactive | inactive |
| COc1nn(CSP(=S)(OC)OC)c(=O)s1 | inactive | inactive |  | inactive | inactive | inactive | inactive |  | inactive |
| C=CC(=O)OCCCCO | inactive | inactive | inactive | inactive | 61.1 µM (active) |  |  | inactive |  |
| CN1C(=O)NC(=O)C(C)(C2=CCCCC2)C1=O (stereo not given) | inactive | inactive |  | inactive | inactive | inactive | inactive | inactive | inactive |
| Oc1ccc(Cl)c(Cl)c1Cl | inactive | inactive |  | inactive | inactive | inactive | inactive |  |  |
| CCC(COC(=O)c1cc(OC)c(OC)c(OC)c1)(c1ccccc1)N(C)C (stereo not given) | inactive | inactive |  | inactive | inactive | inactive | inactive | inactive | inactive |
| CC(=O)[C@H]1CC[C@H]2[C@@H]3CC[C@H]4C[C@](C)(O)CC[C@]4(C)[C@H]3CC[C@]12C | inactive | inactive |  | inactive | inactive | inactive |  | inactive | inactive |
| C=CCN1CC[C@]23c4c5ccc(O)c4O[C@H]2C(=O)CC[C@@]3(O)[C@H]1C5 | inactive | inactive |  | inactive | inactive | inactive | inactive | inactive | inactive |
| O=C(O)C(F)(F)C(F)(F)C(F)(F)C(F)(F)C(F)(F)C(F)(F)C(F)(F)C(F)(F)C(F)(F)C(F)(F)F | inactive | inactive |  | inactive | inactive | inactive | inactive |  |  |
| CC(O)(CS(=O)(=O)c1ccc(F)cc1)C(=O)Nc1ccc(C#N)c(C(F)(F)F)c1 (stereo not given) | inactive | inactive |  | inactive | inactive | inactive | inactive | inactive | inactive |
| C=CC(=O)OCC(C)O (stereo not given) | inactive | inactive | inactive | inactive |  | inactive |  | inactive |  |
| CCC(Cl)CCl (stereo not given) | inactive | inactive | inactive |  | inactive | inactive |  | inactive |  |
